Assays:
[1] = test system: Human papillomavirus type 1a protein E7 (residues 44-93); assay: small molecules binding HPV E7 44-93 – biochemical, small-molecule microarray, residues 44-93, 635 nm fluorescence, primary screen (AID 1108); conditions: fluorescence 635 nm, higher = more signal;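 also: E7 fragment applied at 1 µg/mL in TBST for 1 h at 4 C; score combines spot fluorescence with its signal to noise ratio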
[2] = hepatitis C replication reporter changes, two-sided – Huh7 cells, luciferase reporter, HCV replication inhibitor project, primary screen (AID 1109); conditions: Huh7 HCV replicon luciferase reporter, 48 h; higher = more signal;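 also: huh7 hepatoma cells harbouring a luciferase neomycin HCV replicon reporter; luciferase luminescence as measure of HCV replicon replication; test concentration not given here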
[3] = biological target: Left-right determination factor 2 (Homo sapiens) (UniProt O00292); assay: small molecules binding LEFTY2 protein – biochemical, small-molecule microarray, 635 nm fluorescence scan, primary screen (AID 1110); conditions: higher = more signal
Chain of Left-right determination factor 2 (Homo sapiens) (O00292 whole entry, looked up): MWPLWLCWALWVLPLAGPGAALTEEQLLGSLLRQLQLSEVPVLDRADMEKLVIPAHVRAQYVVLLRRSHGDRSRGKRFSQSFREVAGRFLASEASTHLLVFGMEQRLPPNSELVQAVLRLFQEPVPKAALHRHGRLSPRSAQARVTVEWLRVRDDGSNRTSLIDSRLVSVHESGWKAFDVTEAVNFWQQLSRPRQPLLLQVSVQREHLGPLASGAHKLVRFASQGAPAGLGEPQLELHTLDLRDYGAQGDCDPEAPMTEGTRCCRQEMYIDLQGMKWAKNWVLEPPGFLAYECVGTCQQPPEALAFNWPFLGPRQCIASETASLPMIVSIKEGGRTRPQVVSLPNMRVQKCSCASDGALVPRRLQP

[4] = biological target: Calmodulin-1 (Homo sapiens) (UniProt P0DP23); assay: small molecules binding calmodulin-1 with EGTA – biochemical, small-molecule microarray, Cy5-labelled CALM1, profiling panel (AID 1111); conditions: Cy5-CALM1 binding fluorescence, higher = more signal;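 also: labelled calmodulin applied in Tris saline Tween buffer holding calcium plus EGTA and DTT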
[5] = biological target: Calmodulin-1 (Homo sapiens) (UniProt P0DP23); assay: small molecules binding Ca-loaded calmodulin-1 – biochemical, small-molecule microarray, Cy5-labelled CALM1, plus calcium, artefact control for SMM control-protein annotation, profiling panel (AID 1112); conditions: Cy5-CALM1 binding fluorescence, higher = more signal;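 also: score merges spot fluorescence with signal to noise from triplicate slides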
[6] = probe aWnt5a binding to arrayed compounds – biochemical, biotinylated probe, 635/667 nm fluorescence, primary screen (AID 1113); conditions: small-molecule microarray, higher = more signal;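 also: score merges 667 nm fluorescence intensity with signal-to-noise per printed feature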
[7] = probe aShh binding to arrayed compounds – biochemical, biotinylated probe, 635/667 nm fluorescence, primary screen (AID 1114); conditions: small-molecule microarray, higher = more signal;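 also: probe is biotin-labelled aShh protein from a stem cell growth factor screen; measures binding of labelled protein to compounds printed on the slide; score merges feature fluorescence at 667 nm with signal-to-noise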
[8] = probe aNog binding to arrayed compounds – biochemical, biotinylated probe, 635/667 nm fluorescence, primary screen (AID 1115); conditions: small-molecule microarray, higher = more signal;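 also: probe is biotinylated aNog protein used at 0.15 µg/mL for 1 h at 4 C; z-score combines 667 nm fluorescence of each spot with its signal to noise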
[9] = biological target: Torsin-1A-interacting protein 1 (Homo sapiens) (UniProt Q5JTV8); assay: compound microarray binding of lysate hLAP1 – cell lysate, small-molecule microarray, COS7 lysate, 635/667 nm fluorescence, primary screen (AID 1116); conditions: 635 nm fluorescence, higher = more signal
Chain of Torsin-1A-interacting protein 1 (Homo sapiens) (Q5JTV8 whole entry, looked up): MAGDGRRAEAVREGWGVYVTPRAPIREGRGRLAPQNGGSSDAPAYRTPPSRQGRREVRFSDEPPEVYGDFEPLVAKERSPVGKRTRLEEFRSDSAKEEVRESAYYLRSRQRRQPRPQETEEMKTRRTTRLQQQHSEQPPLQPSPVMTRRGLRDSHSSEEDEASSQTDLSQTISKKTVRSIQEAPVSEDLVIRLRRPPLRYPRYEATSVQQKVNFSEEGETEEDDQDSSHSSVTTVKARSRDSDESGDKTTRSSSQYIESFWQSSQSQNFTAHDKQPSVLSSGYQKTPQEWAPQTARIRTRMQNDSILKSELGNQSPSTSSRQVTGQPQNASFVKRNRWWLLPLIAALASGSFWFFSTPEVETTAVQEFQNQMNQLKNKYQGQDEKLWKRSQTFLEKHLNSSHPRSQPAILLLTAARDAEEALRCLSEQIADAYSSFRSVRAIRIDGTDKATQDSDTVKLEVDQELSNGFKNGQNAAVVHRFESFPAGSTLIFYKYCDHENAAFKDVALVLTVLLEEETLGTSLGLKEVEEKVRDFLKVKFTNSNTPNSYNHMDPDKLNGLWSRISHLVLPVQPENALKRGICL

[10] = biological target: Alpha-bungarotoxin (Bungarus multicinctus) (UniProt P60615); assay: compounds binding labelled alpha-BTX control protein – biochemical, small-molecule microarray, Alexa647 label, 635/667 nm fluorescence, artefact control for SMM control protein annotation, profiling panel (AID 1117); conditions: alpha-BTX-A647 binding fluorescence, higher = more signal
Chain of Alpha-bungarotoxin (Bungarus multicinctus) (P60615 whole entry, looked up): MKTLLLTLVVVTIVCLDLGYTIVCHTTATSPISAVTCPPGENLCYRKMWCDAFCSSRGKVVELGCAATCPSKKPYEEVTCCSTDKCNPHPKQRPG

Compound | composite z-score [1] | z-score [2] | composite z-score [3] | composite z-score [4] | composite z-score [5] | composite z-score [6] | composite z-score [7] | composite z-score [8] | composite z-score [9] | composite z-score [10]
C[C@]12C(=O)N(CCO)[C@@H]3C(=O)N(c4ccc(Cl)cc4)CC=CC31O[C@@H]1/C=C\CCCOC(=O)C12 (stereo not given in full) | -0.576 | -0.445 | -1.59 | 0.409 | 0.186 | -0.18 | -0.154 | -0.153 | -0.759 | -0.181
CCCC=C(CCC)[C@@H](NC(=O)c1ccc(C(=O)OC)cc1)c1ccc(C(=O)OC)cc1 | 0.981 | -0.682 | -0.634 | 1.48 | 1.06 | 0.313 | 1.45 | -0.316 | 0.253 | -0.037
CCCCC(=C=CC[C@H](O)c1cccc(OCCO)c1)C[C@H](O)c1cc(Cl)cc(Cl)c1O | 1.39 | -1.59 | -0.0526 | 0.154 | -0.484 | -0.096 | -0.0626 | 0.422 | 0.839 | 0.645
COc1ccc([Si](C)(C)[C@H]2[C@H](CC(=O)N3CCC[C@H]3CO)O[C@@]3(C(=O)N(C)c4ccccc43)[C@@H]2C)cc1 | 0.442 | -0.812 | 0.239 | -0.13 | 0.297 | -0.0721 | -0.0368 | -0.0094 | 1.13 | 0.557
C=C(CC1([C@@H](NP(=O)(c2ccccc2)c2ccccc2)[C@H]2C[C@@H]2CCCC)CC1)c1cccc(OC)c1 | 0.812 | -1.79 | -0.872 | 1.48 | 0.691 | 0.103 | 0.313 | 1.46 | 0.182 | -0.306
COC(=O)[C@@]1(Cc2ccc(OC)cc2)[C@@H]2[C@@H](CC(=O)[C@H]2CC(=O)C(=O)N(C)C)CN1C(=O)c1ccccc1 | 1.42 | -2.35 | 0.243 | 2.66 | 1.51 | 0.346 | 2.46 | 0.899 | 1.51 | 1.67
C=CCC(OC(C)=O)[C@@H]1[C@@H](N(Cc2cccc3ccccc23)C(=O)c2ccc(C)cc2)c2cc(OCCCO)ccc2N1C(=O)Cc1ccc2ccccc2c1 (stereo not given in full) | -0.857 | 0.198 | -0.163 | 1.1 | 0.709 | -0.0718 | -0.0553 | 0.0588 | 0.54 | 0.273
COCCOC(=O)N1C(=O)[C@@]2(c3cc(C#CCC(C(=O)OC)C(=O)OC)ccc31)[C@H](c1ccc(O)cc1)N1[C@H](c3ccccc3)[C@H](c3ccccc3)OC(=O)[C@H]1[C@@H]2C(=O)N1CCc2cc(OC)c(OC)cc2C1 | 0.438 | -0.284 | 1.04 | 0.505 | 0.781 | 0.0215 | 0.0898 | -0.366 | 1.54 | 1.36
COC(=O)[C@@]1(Cc2ccc(OC)cc2)[C@H]2c3cc(C(=O)N(C)C)n(Cc4c(CO)[nH]cc(C)c4=O)c3C[C@H]2CN1C(=O)c1ccccc1 | 0.784 | -1.37 | -0.0944 | 1.1 | 0.351 | 0.302 | 0.04 | -0.211 | 0.376 | 0.302
CCOC(=O)C1=CC[C@@H](c2ccccc2)N(S(=O)(=O)c2ccc(C)cc2)[C@@H]1C#N | 1.32 | -1.72 | 0.0775 | 1.2 | 0.325 | 0.0438 | 0.14 | 0.404 | 0.349 | 0.786
O=C/C=C/c1ccc(-c2ccccc2)cc1 | -1.06 | 0.861 | 0.435 | -0.501 | -0.524 | -0.129 | -0.341 | -0.739 | -0.0833 | 0.27
[N-]=[N+]=NCc1ccccc1C[C@]1(C(=O)N2CCCCC2)COC(c2ccc(OCCCO)cc2)=N1 | 0.288 | -2.57 | 0.227 | 0.103 | -0.171 | -0.255 | 0.262 | -0.694 | 2.29 | 0.49
C=C(COC)/C(=C/C[C@@H](OC(=O)c1ccncc1)c1ccccc1OCCO)c1cnc2ccccc2c1 | 1.24 | -2.8 | 1.14 | 0.528 | -0.469 | 0.067 | 0.111 | 0.361 | 1.47 | 2.96
C=CC[C@H](O)c1ccc(O)c(F)c1 | -2.12 | -1.74 | -1.13 | -0.829 | -0.589 | -0.229 | -0.138 | -0.537 | -0.992 | -0.328
COc1ccc(C(=O)Nc2ccc(CN3C(=O)[C@@]4(O[C@@H](CC(=O)N(CCO)Cc5ccccc5)[C@H]([Si](C)(C)c5ccc(OC)cc5)[C@H]4C)c4ccccc43)cc2)cc1 | -0.471 | -3.92 | 0.444 | 0.655 | -0.0779 | -0.14 | -0.341 | -0.31 | 0.121 | 0.331
COC(=O)[C@@]1(Cc2ccc(F)cc2)[C@H]2c3cc(C(=O)N4CCCC4)n(CCc4c[nH]c5cc(F)ccc45)c3C[C@H]2CN1C(=O)c1ccccc1 | 1.41 | -1.62 | 0.119 | 1.91 | 1.2 | 0.562 | 0.472 | -0.615 | -0.291 | 0.841
CC(C)c1ccc(NN2C(C(O)C(C)c3ccccc3)C=CC3C(=O)N(c4ccccc4)C(=O)C32)cc1 (stereo not given) | -0.377 | 1.63 | 0.162 | 2.61 | 1.35 | 0.474 | 0.252 | 2.01 | 2.3 | 2.13
C[C@]1(C(=O)O)c2ccccc2C(=O)N(Cc2cc(C(F)(F)F)cc(C(F)(F)F)c2)[C@H]1c1ccc(CO)cc1 | 0.966 | 1.07 | -0.255 | -0.076 | -1.16 | -0.145 | -0.214 | 0.081 | -0.0827 | 0.764
